Compounds without any hit were thinned out: in the full panel of roughly 83,000, 20% have a hit.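 Assay: single dose, 48 h. Readout: percent growth (0 = no net growth; negative = cell death). Active: <10.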 Values without a mark were called inactive. Active and inactive are the calls of the source.

The test deals with PC-3 prostate. As to the kind of experiment: NCI-60 one-dose screen, 48 h (100 = growth as untreated, 0 = no growth, -100 = all killed). Conditions: 10 µM unless noted. As for the experimental part: Growth inhibition of the PC-3 human tumor cell line is measured as a screen for anti-cancer activity. Cells are grown in 96 well plates and exposed to the test compound for 48 hours. Compounds are tested at a single concentration, which is 10^-5 M for most compounds. The reported endpoint is percent growth (GI% or GIPRCNT), where numbers from 0 - 100% represent growth inhibition, and numbers from -100% - 0 represent cell death. For example, a value of 40 represents 60% growth inhibition. A value of 0 means no net growth occurred over the course of the experiment. A value of -40 indicates 40% of cells at the beginning of the experiment died by the end of the experiment. A value of -100 means all cells are dead at the end of the experiment.
NCI-60 Human Tumor Cell Lines Screen was performed using the standard one-dose NCI protocol, which is described in more detail at https://dtp.cancer.gov/discovery_development/nci-60/default.htm.
Compounds with GIPRCNT values below 10 were considered active. Activity score was based on GIPRCNT using the following formula: […]
Score is 0 for GIPRCNT values of 100 or above, 50 for GIPRCNT values of 0, and 100 for GIPRCNT values of -100.
`O=C(/C=C/c1ccccc1)Nc1ncc(Cc2ccccc2)s1`: the growth is 23.4%. Consider `COc1ccc(NC(=O)c2ccc(C(=O)Nc3ccc(OC)cc3OC)cc2)c(OC)c1`, for which the growth was 75.9%. On to `N=c1sc(Cc2cc(Cl)ccc2Cl)cn1CC(=O)c1ccccc1`, for which the growth was 62.5%.

As for `COc1ccc(C(O)c2cc3c(N)c(C(=O)Nc4cccc(Cl)c4)sc3nc2C)cc1` (stereo not given), the growth was 27.3%. As for `COc1ccc(Nc2ncccc2NC(=O)c2cn(Cc3cccc(Oc4ccccc4)c3)nn2)cc1OC`, the growth was 67.3%.

On to `C=CCn1c(SCC(=O)Nc2ccc(C(=O)/C=C/c3cc(OC)c(OC)c(OC)c3)cc2)nnc1-c1cc(-c2ccc(OC)cc2)nc2ccccc12`, for which the growth was 80%. As to `COc1ccc(/C=C/C(=O)c2cc3c(N)c(C(=O)Nc4ccc(OC)cc4)sc3nc2C)cc1`, the growth is 32.3%. With `CN(C)c1ccc(/C=C2/C=C(c3ccccc3)OC2=O)cc1`, the growth is 96.9%. Consider `COc1cc(-c2nc3occn3c2-c2ccnc(NCCCNS(=O)(=O)c3ccccc3)n2)ccc1F`, for which the growth was 22.2%.

For `CCN(CC)CCCC(C)Nc1ccc2cc(OC)ccc2n1` (stereo not given), the growth is 95.4%.

As to `O=C(N/N=C/c1ccc([N+](=O)[O-])cc1)c1ccc2nc(-c3ccc(Cl)cc3)[nH]c2c1`, the growth is 21.4%.

In the case of `C=C1C(=O)O[C@H]2[C@H]1CC/C(Cn1cc(-c3cc(C(F)(F)F)cc(C(F)(F)F)c3)nn1)=C\CC[C@@]1(C)O[C@@H]21`, the growth is -81% (active). Turning to `COc1ncc2cc1NS(=O)(=O)c1cccc(c1)C(=O)NCC1=CC=C(S1)c1ncnc3c1SC2=C3C`, the growth was -24.8% (active). Regarding `C=C1C(=O)O[C@H]2[C@H]1CC/C(COC(=O)NCCCCCCCCNC(=O)OC/C1=C/CC[C@@]3(C)O[C@H]3[C@H]3OC(=O)C(=C)[C@@H]3CC1)=C\CC[C@@]1(C)O[C@@H]21`, the growth is -64.3% (active). On to `Cc1ccc(Nc2nc(-c3ccc(F)cc3)c(C#N)c(=O)n2C)cc1`, for which the growth was 67.9%.

As to `COc1ccc(C2=C/C(=C\c3ccc(Cl)cc3)C(=O)N2/N=C/c2ccc(Cl)cc2)cc1`, the growth is 91.4%.

Turning to `Cc1ccc(C)c2c1C(O)(C#Cc1ccccc1)c1ccccc1C2(O)C#Cc1ccccc1` (stereo not given), the growth is 29.4%. With `CCCCCCC(=O)Nc1ncc(Cc2ccc(C)cc2)s1` the figure was 41.7%; with `CC(C)CCC[C@@H](C)C1CCC2C3CCC4=C/C(=N/OCCN(C)C)CC[C@]4(C)C3CC[C@@]21C` (stereo not given in full), 57.1%; with `CC[C@]12C=CCN3CC[C@@]4(c5ccc(OC)cc5N(C)[C@H]4[C@@](O)(C(=O)OC)[C@@H]1OC(=O)CCCN1CCOCC1)[C@@H]32`, 105%. As for `Cc1ccc(S(=O)(=O)n2cc(C3C(Cl)C(=O)N3c3ccc(N4CCOCC4=O)cc3)c3ccccc32)cc1` (stereo not given), the growth is 43.5%. Take `CCn1cc(CNc2ccc(C(=O)Nc3cc4cc(OC)c(OC)cc4c(C)n3)cc2)c(C)n1`: the growth is 18.6%.

Regarding `COc1ccc(-c2nnc(SCC(=O)Nc3ccc(/C(C)=N\O)cc3)n2-c2ccccc2)cc1OC`, the growth is 110%.

For `O=C(CCCCl)NNc1nccc(Nc2ccc(S(=O)(=O)Nc3ccncc3)cc2)n1`, the growth is 93%. In the case of `CCCCCCCCn1ccc2cc(NC(=O)Cn3cc(CN4CCN(CC)CC4)nn3)ccc21`, the growth is 82.6%. `CN1CCN(Cc2ccc(NC(=O)c3cncc(C#Cc4cnn5ccccc45)c3)cc2C(F)(F)F)CC1`: the growth is -4.22% (active).

As for `Cn1cc(C(=O)c2nc(-c3c[nH]c4ccc(Br)cc34)no2)c2cc(Br)ccc21`, the growth is 39.3%. Take `O=C(Cn1nnc2ccccc21)Nc1ccc(-c2nc3ccccc3s2)cc1`: the growth is 83.3%. Regarding `Nc1c(C(=O)O)cc(Cl)cc1[N+](=O)[O-]`, the growth was 80.8%.

Take `O=C1NC(=O)c2c1c1c3ccccc3[nH]c1c1oc3ccc(F)cc3c21`: the growth is 45%.

For `C[C@H]1[C@H](C)CC[C@]2(C(=O)O)CC[C@]3(C)C(=CC[C@@H]4[C@@]5(C)C[C@@H](Cc6cn([C@@H]7O[C@H](CO)[C@@H](O)[C@H](O)[C@H]7O)nn6)[C@H](O)C(C)(C)[C@@H]5CC[C@]43C)[C@H]12`, the growth is 89.8%. Turning to `Cn1c(O)c(C(/C=C/c2ccccc2)=Nc2ccccc2N)c(=O)n(C)c1=O`, the growth is 77.7%.

With `O=c1[nH]cnc2c1C(c1ccc(Br)cc1)c1sc3c(F)cccc3c1O2` (stereo not given), the growth was 82.9%. With `N=C(N)c1ccc(-c2ccc(-c3ccc(F)cc3)s2)s1` the figure was -24.2% (active).

For the molecule `C[C@@H]1CC[C@@]2(OC1)O[C@H]1C[C@H]3[C@@H]4CC=C5C[C@@H](O[C@@H]6O[C@H](CO)[C@@H](O[C@@H]7O[C@@H](CO)[C@H](O)[C@H]7O)[C@H](O)[C@H]6O[C@@H]6O[C@@H](C)[C@H](O)[C@@H](O)[C@H]6O)CC[C@]5(C)[C@H]4CC[C@]3(C)[C@H]1[C@@H]2C`, the growth was -90.2% (active). Consider `O=C1c2cc3c(cc2-c2c1c1ccc(Cl)cc1c(=O)n2C[C@H](O)CO)OCO3`, for which the growth was 6.95% (active). As for `O=C1OCC2=C1C(c1cccc(F)c1)c1cc3c(cc1N2CCO)OCO3` (stereo not given), the growth is 25.1%. With `CCOC(=O)c1c(-c2ccc(Cl)cc2)c(C#N)c2c(C#N)c(N)nn2c1N` the figure was 59.3%; with `Cc1cc(C)c(-c2c(O)c(Br)c(-c3c(C)cc(C)c(Br)c3C)c(O)c2Br)c(C)c1Br`, 27.7%; with `Cc1ccccc1CNc1c2ccccc2nc2ccccc12`, 25.6%.

These data come from PubChem BioAssay (NCI).
